From PubChem BioAssay
A selection: hits, their analogues and other compounds. The true share with any hit is near 1.2%.
AGP1 TOR yeast = alters AGP1-GFP fluorescence in TOR pathway yeast screen; S. cerevisiae AGP1-GFP multiplex flow cytometry, 3 h; GFP as percent of DMSO wells; GFP response vs DMSO, % at 10 µM; 320,000 tested, 0.02% active; AID 2066;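 active means GFP response relative to DMSO above a set limit, near screen average plus 3 SD, cut at about 150% in these data; inconclusive means fewer than 70 cells counted for the yeast strain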;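 further: median GFP channel fluorescence of the gated AGP1 strain per well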
LAP4 TOR yeast = yeast TOR pathway LAP4-GFP modulation | S. cerevisiae LAP4-GFP multiplex, flow cytometry GFP, 3 h; median GFP as percent of DMSO wells | GFP response vs DMSO, % at 10 µM | 320,000 tested, 0.34% active | AID 2023;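 active means GFP response vs DMSO above a set limit, about the screen mean plus 3 SD, cut at about 150% in these data; inconclusive means under 70 cell events counted for the yeast strain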
MEP2 TOR yeast = yeast TOR pathway MEP2-GFP modulation | S. cerevisiae MEP2-GFP strain, flow cytometry GFP, 3 h; 100% = DMSO control level | GFP response vs DMSO, % at 10 µM | 330,000 tested, 0.51% active | AID 2016;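 active means GFP response versus DMSO above a set limit, roughly screen mean plus 3 SD, cut at about 180% in these data; inconclusive means fewer than 70 cells counted for a yeast strain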;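 further: median GFP fluorescence of the barcode-gated MEP2-GFP cells per well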
Pemphigus Ab inh = inhibitors of pemphigus antibody binding to human desmoglein-3 | P32926 | DSG3-coupled beads, scFv-anti-DSG3-GFP binding, flow cytometry; active compounds read low | binding (percent of control), % at 10 µM | 310,000 tested, 0.48% active | AID 588358;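 active means binding more than 3 SD below its plate's average and above zero; inconclusive means below that plate limit but binding exactly zero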;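 further: hits lower antibody fragment binding to DSG3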
Target sequence (P32926 whole entry, looked up, the tested form may be a part): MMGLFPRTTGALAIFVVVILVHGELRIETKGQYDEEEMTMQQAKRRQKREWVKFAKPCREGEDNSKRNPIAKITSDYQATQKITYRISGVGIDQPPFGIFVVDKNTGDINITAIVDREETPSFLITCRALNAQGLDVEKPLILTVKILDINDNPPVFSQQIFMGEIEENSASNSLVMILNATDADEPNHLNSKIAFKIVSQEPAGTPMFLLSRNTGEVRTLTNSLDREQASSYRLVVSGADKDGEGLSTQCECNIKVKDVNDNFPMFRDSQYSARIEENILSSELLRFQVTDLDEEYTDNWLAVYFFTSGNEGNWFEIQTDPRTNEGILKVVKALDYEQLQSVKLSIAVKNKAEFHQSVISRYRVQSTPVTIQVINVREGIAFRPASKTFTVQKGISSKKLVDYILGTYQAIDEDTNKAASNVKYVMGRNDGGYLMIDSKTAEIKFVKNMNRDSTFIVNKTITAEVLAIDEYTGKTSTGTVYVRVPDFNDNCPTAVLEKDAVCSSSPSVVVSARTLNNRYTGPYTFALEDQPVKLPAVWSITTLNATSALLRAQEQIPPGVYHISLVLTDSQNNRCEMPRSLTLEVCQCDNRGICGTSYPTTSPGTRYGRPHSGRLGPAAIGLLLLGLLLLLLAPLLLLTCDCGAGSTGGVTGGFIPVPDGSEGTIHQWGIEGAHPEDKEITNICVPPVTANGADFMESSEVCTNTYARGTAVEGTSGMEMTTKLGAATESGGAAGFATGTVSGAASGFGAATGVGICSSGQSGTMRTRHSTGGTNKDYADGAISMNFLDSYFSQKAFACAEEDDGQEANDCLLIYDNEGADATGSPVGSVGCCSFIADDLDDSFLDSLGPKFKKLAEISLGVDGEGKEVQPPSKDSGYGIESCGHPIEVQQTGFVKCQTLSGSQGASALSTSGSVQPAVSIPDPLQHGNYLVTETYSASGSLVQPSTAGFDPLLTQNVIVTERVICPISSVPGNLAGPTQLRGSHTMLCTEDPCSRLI
CIT2-GFP yeast = modulators of TOR pathway CIT2-GFP in S. cerevisiae | AID 2029 | 320,000 tested, 0.065% active | S. cerevisiae CIT2-GFP strain, flow cytometry, 3 h; 100 means same as DMSO wells | GFP response vs DMSO, % at 10 µM;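 active means GFP response relative to DMSO above a set limit, near the screen mean plus 3 SD, cut at about 150% in these data; inconclusive means Fewer than 70 cells measured for a yeast strain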;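 further: ratio of well median GFP fluorescence to mean of DMSO wells on the plate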
RPL19A-GFP yeast = yeast TOR pathway RPL19A-GFP modulation. S. cerevisiae RPL19A-GFP strain, flow cytometry, 3 h; active compounds read low. percent response vs DMSO, % at 10 µM. 330,000 tested, 0.3% active. AID 2025;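 active means percent response vs DMSO below 50%; inconclusive means fewer than 70 events counted for the yeast strain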;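 further: median channel GFP fluorescence of the barcoded RPL19A-GFP strain; lower means less RPL19A-GFP as with rapamycin TOR inhibition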
Each line names hits and unclear results; the compound was inactive in the other large screens; [ ] = remark or other dose.

O=C1/C(=C/C=C/c2ccco2)SC(=S)N1c1ccc(O)cc1	Pemphigus Ab inh 78
COc1ccc(CC(=O)Nc2c3c(nn2C(C)(C)C)CS(=O)(=O)C3)cc1OC	none
O=C(NCCc1ccccc1)c1ccc(CS(=O)(=O)Cc2ccccc2F)o1	RPL19A-GFP yeast inconclusive
COC(=O)C1=C(C)NC(C)=C(C(=O)OC)C1c1ccc(-c2cccc([N+](=O)[O-])c2)o1	MEP2 TOR yeast 203[may fluoresce violet], CIT2-GFP yeast inconclusive, RPL19A-GFP yeast 46[may fluoresce violet]
CC(Sc1nnc(-c2ccc(Cl)cc2)n1N)C(=O)NCC1CCCO1 (configuration not stated)	none
COc1ccc(S(=O)(=O)Nc2ccc(C(F)(F)F)cc2)cc1OC	AGP1 TOR yeast inconclusive, MEP2 TOR yeast 196[may fluoresce violet], CIT2-GFP yeast inconclusive (no result: Pemphigus Ab inh)
Cc1ccccc1/C(N)=N/OC(=O)c1ccc(F)cc1	none
CC(C)CN(C(=O)CCNC(=O)c1ccccc1Cl)C1CCS(=O)(=O)C1 (configuration not stated)	none
COc1ccc(C(=O)Nc2ccc(C(=O)N3CCCCC3)cc2)cc1OC	MEP2 TOR yeast 355[may fluoresce violet], CIT2-GFP yeast inconclusive
CC(C)c1cc(NC(=O)C(C)(C)C)cc(C(C)C)c1O	MEP2 TOR yeast 202[may fluoresce violet], CIT2-GFP yeast inconclusive
COc1cc(OC)c(/C=N/NC(=O)c2ccncc2)cc1Br	none
COc1cc(NC(=O)c2c(-c3ccccc3Cl)noc2C)c2ncccc2c1	AGP1 TOR yeast inconclusive, CIT2-GFP yeast inconclusive, RPL19A-GFP yeast 18[may fluoresce violet]
O=C(Cn1nnnc1CN1CCOCC1)N1CCC(c2cccc(Cl)c2)C1 (configuration not stated)	none
O=C(O)CN1C(=O)CC(c2ccccc2)CC1=O	none
COc1ccc(NS(=O)(=O)c2cc(C)ccc2C)cc1	none (no result: AGP1 TOR yeast)
O=C(Nc1nc(-c2ccccc2)cs1)c1ccco1	none
COC(=O)[C@@]1(Cc2ccc(OC)cc2)[C@@H]2C(=CC(=O)[C@H]2CC(=O)C(=O)N(C)C)CN1C(=O)c1ccccc1	none (no result: Pemphigus Ab inh)
O=C(N/N=C/c1ccccc1[N+](=O)[O-])c1ccc2c(c1)OCCO2	MEP2 TOR yeast 430[may fluoresce violet], CIT2-GFP yeast inconclusive, RPL19A-GFP yeast 46[may fluoresce violet]
COc1ccc(OC)c(NC(=O)c2cccc3c2C(=O)N(C2CCCCC2)C3)c1	RPL19A-GFP yeast 29
Cc1cccc(CSCc2ccc(C(=O)O)o2)c1	none
Oc1ccc(Br)cc1C1Nc2ccccc2S1 (configuration not stated)	none
O=C(/C=C/c1ccco1)NC(=S)NNC(=O)c1ccco1	Pemphigus Ab inh 60
CN(C)S(=O)(=O)c1ccc2c(c1)C(=NO)c1cc(S(=O)(=O)N(C)C)ccc1-2	Pemphigus Ab inh 76
Cc1nc(-c2ccc(S(=O)(=O)Nc3cccc(Cl)c3)cc2)co1	Pemphigus Ab inh 59
O=c1[nH]c(CN2CCCCC2)nc2c1C1(CCCCC1)Cc1ccccc1-2	CIT2-GFP yeast 157
COc1ccc(/C=C(/NC(=O)c2ccccc2)C(=O)NCc2ccco2)cc1	AGP1 TOR yeast inconclusive, MEP2 TOR yeast inconclusive, CIT2-GFP yeast inconclusive, RPL19A-GFP yeast 46[may fluoresce violet]
CN(C)c1nc(N)c(C#N)c(C#N)c1C#N	none (no result: AGP1 TOR yeast, LAP4 TOR yeast, MEP2 TOR yeast, CIT2-GFP yeast, RPL19A-GFP yeast)
O=C(CS(=O)(=O)c1ccccc1)Nc1ccc(Br)cn1	Pemphigus Ab inh 59
Cc1cc(C(F)(F)F)n2nc(-c3cnn(C)c3C(F)(F)F)c(Br)c2n1	none
CN(C)c1ccc(/C=N/N=C2/SC(CC(=O)O)C(=O)N2c2ccc(O)cc2)cc1 (configuration not stated)	none
CC1=C/C(=C/N(C)C)C(=O)O1	AGP1 TOR yeast inconclusive, MEP2 TOR yeast inconclusive, CIT2-GFP yeast inconclusive, RPL19A-GFP yeast 19[may fluoresce violet]
O=C(O)c1ccc2c(c1)OCCOCCOCCOCCOCCO2	none
CC(C)(C)c1cc(C(=O)NCc2cc(F)cc3c2OCOC3)n(Cc2ccccc2)n1	none (no result: Pemphigus Ab inh)
CCCCn1c(N)c(N(Cc2ccccc2OC)C(=O)C(C)Oc2cccc(Cl)c2)c(=O)[nH]c1=O (configuration not stated)	none (no result: AGP1 TOR yeast, LAP4 TOR yeast, MEP2 TOR yeast, CIT2-GFP yeast, RPL19A-GFP yeast)
Oc1ccccc1C(Nc1nccs1)c1ccc2cccnc2c1O (configuration not stated)	Pemphigus Ab inh 70
O=C(N/N=C/c1ccccc1)c1ccco1	none (no result: Pemphigus Ab inh)
COc1ccc(NS(=O)(=O)c2cc(OC)ccc2OC)cc1	AGP1 TOR yeast inconclusive, MEP2 TOR yeast 267[may fluoresce violet], CIT2-GFP yeast inconclusive, RPL19A-GFP yeast 45[may fluoresce violet] (no result: Pemphigus Ab inh)
COc1ccccc1N1CCN(C(=O)c2cc(=O)c3c(C)cc(C)cc3o2)CC1	AGP1 TOR yeast inconclusive, LAP4 TOR yeast inconclusive, MEP2 TOR yeast inconclusive, CIT2-GFP yeast inconclusive, RPL19A-GFP yeast 40[may fluoresce violet]
CCC1(c2ccccc2)NC(=O)N(CC(=O)Nc2cc(S(=O)(=O)N3CCCCCC3)ccc2OC)C1=O (configuration not stated)	none
CC(=O)NC(=S)Nc1ccc(NC(=S)NC(=O)/C=C/c2ccco2)cc1	none (no result: Pemphigus Ab inh)
O=C(O)CCCN1C(=O)/C(=C/c2ccc(-c3nc4ccccc4s3)o2)SC1=S	Pemphigus Ab inh 89
O=C(OCn1nnc2ccccc2c1=O)C1=COCCO1	MEP2 TOR yeast 312[may fluoresce violet], CIT2-GFP yeast inconclusive
CC(C)(C)OC(=O)n1cc(/C=N/NC(=O)c2ccco2)c2ccccc21	Pemphigus Ab inh inconclusive, CIT2-GFP yeast 154[may fluoresce green]
COC(=O)c1ccc(N/C=C/C(=O)c2ccccc2)cc1	none
COc1ccc(-c2nn(-c3ccccc3)cc2/C=N/NC(=O)c2cccc(S(=O)(=O)Nc3ccccc3OC)c2)cc1	Pemphigus Ab inh 83
C=CCNC(=S)N1CCN(CCN=CC2=C(O)CC(c3ccc(Cl)cc3)CC2=O)CC1 (configuration not stated)	none
Oc1ccc(Cl)cc1CNCc1ccc(C(F)(F)F)cc1	none
CCCOc1ccc(-c2c(C(=O)N/N=C/C3CCCCC3)nnn2-c2nonc2N)cc1	AGP1 TOR yeast inconclusive, CIT2-GFP yeast inconclusive, RPL19A-GFP yeast 27[may fluoresce violet]
CCC(C)c1ccccc1N1CC(C(=O)Nc2ccc(S(=O)(=O)N3CCOCC3)cc2)CC1=O (configuration not stated)	none
CCC1=Nc2cc(C(=O)NCc3cccnc3)ccc2Sc2ccc(C)cc21	MEP2 TOR yeast 226[may fluoresce violet], CIT2-GFP yeast inconclusive, RPL19A-GFP yeast 48[may fluoresce violet]
Cc1ccc(-c2c(C(=O)N/N=C/c3ccco3)nnn2-c2nonc2N)cc1	none
Nc1nc(N2CCN(Cc3ccccc3)CC2)n[nH]1	Pemphigus Ab inh 79
O=C(CN1CCN(S(=O)(=O)c2ccccc2F)CC1)Nc1ccccc1C(=O)c1ccccc1	none
COc1ccc(N2CCN(Cc3nc4scc(-c5ccccc5)c4c(=O)[nH]3)CC2)cc1	Pemphigus Ab inh 49
CC(=O)Oc1ccccc1/C=C/c1nc2ccccc2c(=O)o1	none
O=c1c2ccccc2sn1-c1ccc(Cl)cc1Cl	Pemphigus Ab inh 61 (no result: AGP1 TOR yeast, LAP4 TOR yeast, MEP2 TOR yeast, CIT2-GFP yeast, RPL19A-GFP yeast)
Cc1[nH]ccc2cc3nc4ccccc4c3cc12	none (no result: AGP1 TOR yeast, LAP4 TOR yeast, MEP2 TOR yeast, CIT2-GFP yeast, RPL19A-GFP yeast)
